In PubChem BioAssay AID2685 (National Center for Advancing Translational Sciences (NCATS), 2010) one finds Potency, cell number change and outcome data, which are given here for 59 compounds.

Structures are written as SMILES. Screen size: about 320,000 compounds; about 2,100 (0.66%) were called active. About 53% were inconclusive and are not listed. Calls come from the whole dose curve; as a rule, active = well fitted inhibition curve with a large enough effect in the signal ratio, with a control signal flat (not every such curve was filed as active); inconclusive = small, poorly fitted or top-dose-only effect, or effect the other way, or a change in a side signal; inactive = flat fitted curve, though single readings scatter; the % refers to the signal ratio. The sample as a whole holds a higher share of actives than the screen did.
Potency is the fitted concentration of half-maximal effect.

The nature of this assay: qHTS Assay for Lipid Storage Modulators in Drosophila S3 Cells.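 For cell number change: cells counted by Cell Tracker Red CMTPX staining in the red channel.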 The conditions noted are these: BODIPY lipid droplet fluorescence, 18-24 h, cells fed with added oleic acid; cell number change: measured here: cell count max response; series mostly up to 46.1 µM. The essentials: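 Drosophila S3 cells got compounds at several concentrations plus oleic acid (400 uM solution). Laser-scanning cytometry with 488 nm excitation read lipid droplets at 500-530 nm and cells at 575-640 nm. Percent activity was relative to 20 uM Triacsin C.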
On to `COc1ccc(Nc2nnc(SCC(=O)Nc3ccc4[nH]c(=O)[nH]c4c3)s2)cc1`, for which the Potency entry is “inactive” and the cell number change is -17.1%. The corresponding values for `CC(=O)c1ccc(NC(=S)NC(=O)/C=C/c2ccco2)cc1` are “inactive” and -2.35%. The matching figures for `COc1ccc(C(O)(C(=O)NNc2ccc(C)cc2)c2cccs2)cc1` (stereo unspecified): 32.6 µM (active) and 10.5%. The matching figures for `O=C(c1c[nH]c(C(=O)C(Cl)(Cl)Cl)c1)c1ccccc1F`: “inactive” and -11.6%.

In the case of `CC(C)N(C(=O)Cn1c(=O)oc2ccccc21)c1ccccc1`, the Potency entry is “inactive” and the cell number change turned out to be 12.3%. Consider `Cc1ccc2cc(C(c3nnnn3C3CCCC3)N(Cc3ccccc3)Cc3ccco3)c(=O)[nH]c2c1` (stereo unspecified), for which the Potency result was “inactive” and the cell number change came to -7.33%.

Turning to `CCOc1ccc(S(=O)(=O)N2CCC(C(=O)N3CCc4ccccc4C3)CC2)cc1`, the Potency is 7.31 µM (active) and the cell number change is -23.3%. As for `CC(=O)NC(=S)Nc1ccc(NC(=S)NC(=O)/C=C/c2ccco2)cc1`, the Potency entry is “inactive” and the cell number change worked out at 15.8%.

On to `CC(C)CN=C(NS(=O)(=O)c1ccccc1)C(Cl)(Cl)Cl`, for which the Potency is 18.4 µM (active). `Cc1ccc(CNC(=O)COc2cccc3c2OC(C)(C)C3)cc1`: the Potency is 10.3 µM (active). On to `CCCNc1ncnc2nc[nH]c12`, for which the Potency result was “inactive” and the cell number change is 19.1%.

In the case of `CN1CCN(C(c2cccnc2)c2ccc3cccnc3c2O)CC1` (stereo unspecified), the Potency entry was “inactive” and the cell number change is 8.11%. In the case of `CCC(C)[C@@H](N)C(=O)N/N=C/c1cccc2nccnc12` (stereo partly specified), the Potency entry was “inactive” and the cell number change turned out to be -7.62%. As for `COc1ccc(CCNc2c(C=O)c(=O)[nH]c3ccccc23)cc1OC`, the Potency entry was “inactive”.

For `S=C(NC1CC1)N1CCCc2ccccc21`, the Potency entry was “inactive”. With `O=C(O)CSc1nnc(-c2ccccc2O)n1Cc1ccccc1`, the Potency was 25.9 µM (active) and the cell number change was 0.192%. Take `Cc1c(NC(=O)CSc2nnc(C(C)Oc3ccc(Cl)cc3)n2-c2ccccc2)c(=O)n(-c2ccccc2)n1C` (stereo unspecified): the Potency entry was “inactive” and the cell number change is 8.96%. Regarding `Cc1oc(/N=C/c2ccccc2)c(C#N)c1C`, the Potency entry is “inactive” and the cell number change stood at 0.993%. `O=C1CN(C(=O)CNC(=O)c2cccc(Cl)c2)c2ccccc2N1`: the Potency result is “inactive” and the cell number change was 17%. As for `COc1cc(/C=C(/C(=O)c2cccs2)c2nc3ccccc3[nH]2)ccc1O`, the Potency entry was “inactive” and the cell number change turned out to be -19%. For the compound `O=C1CCCN1c1ccc(C(=O)N(Cc2nnc(-c3ccccc3Cl)o2)C2CC2)cc1`, the Potency entry was “inactive” and the cell number change came to -25.6%. `Cc1ccc(S(=O)(=O)N(C)/N=C/C=C/c2ccccc2)cc1`: the Potency result was “inactive” and the cell number change came out at -10.7%.

For `CCOC(=O)C(NC(=O)CC)(Nc1ccccc1)C(F)(F)F` (stereo unspecified), the Potency result is “inactive” and the cell number change is -9.13%. For the compound `O=C(CCC1CCCC1)Nc1ccccc1-c1ccccc1`, the Potency result is “inactive” and the cell number change stood at -0.161%. The matching figures for `OCCNc1ncnc2c1sc1nc(N3CCOCC3)c3c(c12)CCC3`: “inactive” and 0.136%. Regarding `Cc1cc(C)cc(OCCNC(=O)c2ccc(Br)cc2)c1`, the Potency result is “inactive” and the cell number change turned out to be 5.31%. The matching figures for `CCCc1cc(=O)oc2cc(C)cc(OCC(=O)NCc3cccnc3)c12`: “inactive” and -12.5%. The corresponding values for `CN(CC(=O)Nc1ccccc1F)S(=O)(=O)c1ccc2c(c1)n(C)c(=O)c(=O)n2C` are “inactive” and 1.35%. Regarding `Cc1ncsc1C(=O)NCc1ccc(N2CCCC2=O)cc1`, the Potency is 2.59 µM (active).

On to `COc1ccc(COC(=O)c2cccc(S(=O)(=O)N3CCCC3)c2)cc1F`, for which the cell number change was -0.63% and the outcome was “inactive [at 0.369 µM]”. In the case of `Cc1cc(C)c2c(N)c(C(=O)NC3CC3)sc2n1`, the Potency entry was “inactive” and the cell number change was determined as 14.6%. The corresponding values for `COc1ccc(C(=O)NCCc2c[nH]c3ccccc23)cc1OC` are “inactive” and -1.75%. For `O=C(Nc1cccc(F)c1)c1ccccc1`, the Potency result is “inactive” and the cell number change was -17.1%. The corresponding values for `CCc1ccc(CN(C)C(=O)c2cc(COc3cccc4cnccc34)on2)cc1` are “inactive” and 14.5%. The matching figures for `Cc1c(OCC(=O)NCC(O)c2ccccc2)ccc2c(-c3ccccc3)cc(=O)oc12` (stereo unspecified): 16.4 µM (active) and -9.69%.

With `O=C1/C(=C/c2ccccc2)SC(=S)N1CC(=O)N1CCCCC1c1cccnc1` (stereo unspecified), the Potency result is “inactive” and the cell number change is 6.85%. In the case of `O=C(CN1CCC(O)CC1)N1c2ccccc2C=Cc2ccccc21`, the Potency entry was “inactive” and the cell number change came out at 5.26%. Consider `COc1ccccc1N=C1NC(=O)/C(=C/c2ccc(N(C)C)cc2)S1`, for which the Potency was 10.3 µM (active) and the cell number change was found to be -21.8%. For the compound `CCOC(=O)C1C(=O)Nc2nc(C)nn2C1c1ccccc1` (stereo unspecified), the Potency result was “inactive”. `Cc1cc(C)nc(SCC(=O)Nc2nccs2)n1`: the Potency entry is “inactive” and the cell number change is 13.1%.

Regarding `COc1ccc(NC(=O)CCn2c(=O)c3cccn3c3ccccc32)cc1`, the Potency entry is “inactive” and the cell number change was -20.6%. The corresponding values for `CCOc1ccc(OCC)c(NC(=O)CCNS(=O)(=O)c2cc(Br)cnc2N)c1` are 1.3 µM (active) and -2.69%.

For `Cn1cc(Cl)c(C(=O)Nc2nc3ccc([N+](=O)[O-])cc3s2)n1`, the Potency result was “inactive” and the cell number change is -2.18%. As for `COc1ccc(OCC(=O)N2CC3(C)CC2CC(C)(C)C3)cc1` (stereo unspecified), the Potency result was “inactive”.

In the case of `COc1ccc2[nH]c(=O)c(CN(CCN(C)C)C(=O)NCc3ccccc3)cc2c1`, the Potency entry is “inactive” and the cell number change was determined as 17.8%. The matching figures for `Cc1cc(C)cc(Nc2cnn(C34CC5CC(CC(CC(=O)O)(C5)C3)C4)c(=O)c2Cl)c1`: 18.4 µM (active) and -2.34%. On to `CN(C)CCCNS(=O)(=O)c1ccc(N2CCN(Cc3ccc4c(c3)OCO4)CC2)c([N+](=O)[O-])c1`, for which the Potency result is “inactive” and the cell number change worked out at -3.81%. The corresponding values for `COC(=O)c1ccc(CSc2nnc(N)s2)cc1` are “inactive” and 1.22%. The matching figures for `CNC(=S)Nc1cc(C(=O)N2CCCC2)ccc1N1CCCC1`: “inactive” and -7.02%. On to `Cn1cnnc1SCC(=O)N1c2ccccc2-c2c(ssc2=S)C1(C)C`, for which the Potency entry is “inactive” and the cell number change was 1.3%. The corresponding values for `COc1ccc(C(=O)N/C(=C\c2cn(C)c3ccccc23)C(=O)N2CCN(C)CC2)cc1` are “inactive” and 12.5%. Regarding `CC1(C)CC2CC(C)(CN2C(=O)Cc2ccccc2)C1` (stereo unspecified), the Potency result is “inactive” and the cell number change is -11.2%. The corresponding values for `COc1ccc(/C=C/C(=O)c2ccc(O)cc2)cc1` are “inactive” and -13.4%. The corresponding values for `Cc1cccc(NC(=O)CS(=O)(=O)c2cn(C)c3ccccc23)c1` are “inactive” and -0.98%. With `O=C(NCCCN1CCOCC1)C1(c2ccccc2)CCOCC1`, the Potency was 3.66 µM (active) and the cell number change was 2.27%. Turning to `Cn1c(SCC(=O)Nc2ccccc2F)nnc1-c1cccs1`, the Potency result was “inactive” and the cell number change is 14.3%. The matching figures for `O=C(O)c1ccc(Sc2nnc(-c3cccc(Br)c3)o2)c([N+](=O)[O-])c1`: 25.9 µM (active) and -23.6%. The matching figures for `COc1ccc(-c2nc(CS(=O)(=O)CC(=O)NCc3ccccc3Br)c(C)o2)cc1`: “inactive” and 11.5%. Turning to `CCCn1c(=N)c(C(=O)NC2CCCC2)cc2c(=O)n3cccc(C)c3nc21`, the Potency result is “inactive” and the cell number change is -9.76%.
